# Reference: PubChem BioAssay (NCATS)
# Records with an inconclusive call do not appear. Values without a mark were called inactive. Active and inactive are the calls of the source. The call rests on the fitted dose curve; in most records, active means well fitted inhibition curve with a large enough effect; inconclusive means small, poorly fitted or top-dose-only effect; inactive means flat fitted curve, though single readings scatter.
# Test system: CP215
# Test: qHTS profiling for inhibitors of Plasmodium falciparum proliferation (AID 504749); further: nearly all actives have a fitted effect of over 60% in size;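 on activity, negative = inhibition: 0% = DMSO vehicle and full inhibition = artemisinin control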
# Details: P. falciparum in erythrocytes, SYBR Green DNA, 72 h; series mostly up to 28.7 µM; activity, negative = inhibition: at the top concentration
# Summary of the method: (§1)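 Quantitative HTS: compounds pinned into medium, infected erythrocytes added (0.3% parasitemia, 2.5% hematocrit), 72 h culture at 37 C under 5% CO2. Saponin/Triton lysis with SYBR Green I, overnight RT, then fluorescence read.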
# Potency means the concentration at half of the fitted maximal effect.
Structure (SMILES),Potency,"activity, negative = inhibition"
CC(C)NCC(O)c1ccc(NS(C)(=O)=O)cc1 (stereo unspecified),inactive,
CC(C)OC(=O)C(C(=O)OC(C)C)=C1SC=CS1,,1.46%
O=c1cc(O)c(Cl)c[nH]1,,2.91%
CC(=O)Oc1ccccc1C(=O)Nc1ncc([N+](=O)[O-])s1,,0.041%
CNC1CCCN(c2c(F)cc3c(=O)c(C(=O)O)cn(C4CC4)c3c2OC)C1 (stereo unspecified),,2.44%

# Test system: CP217
# Test: as above
# Details: P. falciparum in erythrocytes, SYBR Green DNA, 72 h; series mostly up to 28.7 µM; activity, negative = inhibition: at the top concentration
# Summary of the method: as §1
Structure (SMILES),"activity, negative = inhibition",Potency
S=P(N1CC1)(N1CC1)N1CC1,0.769%,
COc1ccc(-c2ccc3cc(C(=O)O)ccc3c2)cc1C12CC3CC(CC(C3)C1)C2,0.653%,
COC(=O)Nc1nc2ccc(C(=O)c3ccccc3)cc2[nH]1,5.46% [at 12.8 µM],
COc1ccc2cc3[n+](cc2c1OC)CCc1cc2c(cc1-3)OCO2,,1.41 µM (active)
CNNCc1ccc(C(=O)NC(C)C)cc1,-10.4%,
N=C(N)c1ccc(OCCCCCOc2ccc(C(=N)N)cc2)cc1,,2.24 µM (active)
Oc1c(Cl)cc(Cl)c2cccnc12,,8.91 µM (active)
CCc1cc(C(N)=S)ccn1,-0.942%,
COc1cc2c(Nc3ccc(Br)cc3F)ncnc2cc1OCC1CCN(C)CC1,,0.447 µM (active)
COC(=O)Nc1nc2ccc(Sc3ccccc3)cc2[nH]1,-1.38% [at 12.8 µM],
C1CCC(C(CC2CCCCN2)C2CCCCC2)CC1 (stereo unspecified),,10 µM (active)
CC(C)Cn1cnc2c(N)nc3ccccc3c21,-14.6%,
CCCc1nc(C)c2c(=O)[nH]c(-c3cc(S(=O)(=O)N4CCN(CC)CC4)ccc3OCC)nn12,-16.8%,
CC(C)(Sc1cc(C(C)(C)C)c(O)c(C(C)(C)C)c1)Sc1cc(C(C)(C)C)c(O)c(C(C)(C)C)c1,0.724% [at 12.8 µM],
COc1cc(NCc2ccc3nc(N)nc(N)c3c2C)cc(OC)c1OC,,0.282 µM (active)
Cc1nnc(NS(=O)(=O)c2ccc(N)cc2)s1,2.73%,
Nc1nc(N)c2nc(CNc3ccc(C(=O)NC(CCC(=O)O)C(=O)O)cc3)cnc2n1 (stereo unspecified),-2.41%,
CCc1c2c(nc3ccc(OC(=O)N4CCC(N5CCCCC5)CC4)cc13)-c1cc3c(c(=O)n1C2)COC(=O)[C@]3(O)CC,-0.833%,
CC(C)NCC(O)c1ccc(NS(C)(=O)=O)cc1 (stereo unspecified),,inactive
CC(C)OC(=O)C(C(=O)OC(C)C)=C1SC=CS1,1.27%,
CC[C@H](C)C(=O)O[C@H]1C[C@@H](C)C=C2C=C[C@H](C)[C@H](CC[C@@H]3C[C@@H](O)CC(=O)O3)[C@H]21,-1.87%,
O=c1cc(O)c(Cl)c[nH]1,0.689%,
CC(=O)Oc1ccccc1C(=O)Nc1ncc([N+](=O)[O-])s1,-8.56%,
COc1ccc(C(=O)CC(=O)c2ccc(C(C)(C)C)cc2)cc1,-0.283%,
CNC1CCCN(c2c(F)cc3c(=O)c(C(=O)O)cn(C4CC4)c3c2OC)C1 (stereo unspecified),-13.4%,

# Test system: CP237
# Test: as above
# Details: P. falciparum in erythrocytes, SYBR Green DNA, 72 h; series mostly up to 28.7 µM; activity, negative = inhibition: at the top concentration
# Summary of the method: as §1
Structure (SMILES),"activity, negative = inhibition",Potency
S=P(N1CC1)(N1CC1)N1CC1,-0.653%,
COc1cc([C@@H]2c3cc4c(cc3[C@H](O)[C@H]3COC(=O)[C@H]23)OCO4)cc(OC)c1OC,,3.16 µM (active)
COc1ccc(-c2ccc3cc(C(=O)O)ccc3c2)cc1C12CC3CC(CC(C3)C1)C2,-6.4%,
COC(=O)Nc1nc2ccc(C(=O)c3ccccc3)cc2[nH]1,-4.55% [at 12.8 µM],
COc1ccc2cc3[n+](cc2c1OC)CCc1cc2c(cc1-3)OCO2,,1.26 µM (active)
CNNCc1ccc(C(=O)NC(C)C)cc1,-6.65%,
N=C(N)c1ccc(OCCCCCOc2ccc(C(=N)N)cc2)cc1,,0.251 µM (active)
Oc1c(Cl)cc(Cl)c2cccnc12,,10 µM (active)
CCc1cc(C(N)=S)ccn1,1.02%,
COc1cc2c(Nc3ccc(Br)cc3F)ncnc2cc1OCC1CCN(C)CC1,,3.98 µM (active)
COC(=O)Nc1nc2ccc(Sc3ccccc3)cc2[nH]1,0.713% [at 12.8 µM],
C1CCC(C(CC2CCCCN2)C2CCCCC2)CC1 (stereo unspecified),,7.94 µM (active)
CC(C)Cn1cnc2c(N)nc3ccccc3c21,-18.2%,
COc1cc(NCc2ccc3nc(N)nc(N)c3c2C)cc(OC)c1OC,,0.141 µM (active)
CCCCOc1ccc(CC(=O)NO)cc1,,4.47 µM (active)
Cc1nnc(NS(=O)(=O)c2ccc(N)cc2)s1,-1.14%,
Nc1nc(N)c2nc(CNc3ccc(C(=O)NC(CCC(=O)O)C(=O)O)cc3)cnc2n1 (stereo unspecified),7.5%,
CCOC(=O)[C@H](CCc1ccccc1)N[C@H]1CS[C@H](c2cccs2)CN(CC(=O)O)C1=O,-20%,
CNC(=O)c1cc(Oc2ccc(NC(=O)Nc3ccc(Cl)c(C(F)(F)F)c3)cc2)ccn1,,11.2 µM (active)
CCc1c2c(nc3ccc(OC(=O)N4CCC(N5CCCCC5)CC4)cc13)-c1cc3c(c(=O)n1C2)COC(=O)[C@]3(O)CC,-7.67%,
CC(C)NCC(O)c1ccc(NS(C)(=O)=O)cc1 (stereo unspecified),,inactive
CC(C)OC(=O)C(C(=O)OC(C)C)=C1SC=CS1,3.61%,
CC[C@H](C)C(=O)O[C@H]1C[C@@H](C)C=C2C=C[C@H](C)[C@H](CC[C@@H]3C[C@@H](O)CC(=O)O3)[C@H]21,12.4%,
O=c1cc(O)c(Cl)c[nH]1,11.6%,
CC(=O)Oc1ccccc1C(=O)Nc1ncc([N+](=O)[O-])s1,,12.6 µM (active)
CNC1CCCN(c2c(F)cc3c(=O)c(C(=O)O)cn(C4CC4)c3c2OC)C1 (stereo unspecified),-3.72%,
